# Source: the supplement of paper PMC9950053
# Where a name gives a salt, the structure may show the parent alone.
# Tested on: Danio rerio larvae (5 dpf)
# Test: 1-h baseline activity (% time moving, periods 1-6) minus DMSO control (percentage points); higher = more locomotor activity than DMSO larvae
# Conditions: 10 µM; exposure time: 3 h pre-incubation + 3 h imaging
# Description: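 Wild-type 5 dpf zebrafish larvae (n=48 per drug, 96-well plates, 28.5 °C) were exposed to Tocris FDA-approved library compounds at 10 µM (0.1% DMSO) for 3 h before and 3 h during imaging. Images were taken every 6 s during visual (moving coloured lines) and acoustic stimuli, and larvae were tracked with the DeepLabCut-based Z-LaP Tracker. Each behavioural measure is the treated-group mean minus the DMSO vehicle control mean (n=844), in percentage points. This mapping covers compounds with 4-character plate codes.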
row,SMILES,1-h baseline activity
1,Cc1ccc(NC(=O)c2ccc(CN3CCN(C)CC3)cc2)cc1Nc1nccc(-c2cccnc2)n1 [Imatinib mesylate],-13.5
2,CN/C(=N\CCSCc1nc[nH]c1C)NC#N [Cimetidine],0.11
3,CN1CCN2c3ncccc3Cc3ccccc3C2C1 (stereo not given) [Mirtazapine],11.7
4,OCCOCCN1CCN(C2=Nc3ccccc3Sc3ccccc32)CC1 [Quetiapine hemifumarate],9.62
5,CCCCCCCCc1ccc(CCC(N)(CO)CO)cc1,-21.1
6,C[C@]12CCC(=O)C=C1CC[C@@H]1[C@@H]2[C@@H](O)C[C@@]2(C)[C@H]1CC[C@]2(O)C(=O)CO [Hydrocortisone],1.95
7,Nc1cc(N2CCCCC2)nc(N)[n+]1[O-] [Minoxidil],1.13
8,CCCN(CCC)S(=O)(=O)c1ccc(C(=O)O)cc1 [Probenecid],-2.34
9,CCc1ccc(CCOc2ccc(CC3SC(=O)NC3=O)cc2)nc1 (stereo not given) [Pioglitazone hydrochloride],-7.48
10,Cc1cccc(CN2CCN(C(c3ccccc3)c3ccc(Cl)cc3)CC2)c1 (stereo not given) [Meclizine dihydrochloride],20.8
11,O=C(c1ccc(OCCN2CCCCC2)cc1)c1c(-c2ccc(O)cc2)sc2cc(O)ccc12 [Raloxifene hydrochloride],-7.31
12,CCCN(CCc1cccs1)[C@H]1CCc2c(O)cccc2C1 [Rotigotine hydrochloride],-27
13,CC(C)c1nc(N(C)S(C)(=O)=O)nc(-c2ccc(F)cc2)c1/C=C/[C@@H](O)C[C@@H](O)CC(=O)O [Rosuvastatin calcium],2.58
14,CN1CCN(CCCN2c3ccccc3Sc3ccc(Cl)cc32)CC1 [Prochlorperazine dimaleate],4.26
15,COc1cc2nc(N3CCN(C(=O)c4ccco4)CC3)nc(N)c2cc1OC [Prazosin hydrochloride],-4.14
16,Cn1cnc([N+](=O)[O-])c1Sc1ncnc2[nH]cnc12 [Azathioprine],7.62
17,CC(C)n1c(/C=C/C(O)CC(O)CC(=O)O)c(-c2ccc(F)cc2)c2ccccc21 (stereo not given) [Fluvastatin sodium],-0.765
18,Nc1cccc2c1CN(C1CCC(=O)NC1=O)C2=O (stereo not given) [Lenalidomide],-7.06
19,Cc1nc(-c2ccc(OCC(C)C)c(C#N)c2)sc1C(=O)O [Febuxostat],-2.75
20,CC(=O)S[C@@H]1CC2=CC(=O)CC[C@]2(C)[C@H]2CC[C@@]3(C)[C@@H](CC[C@@]34CCC(=O)O4)[C@H]12 [Spironolactone],-0.875

row,SMILES,1-h baseline activity
1,CN(CCOc1ccc(CC2SC(=O)NC2=O)cc1)c1ccccn1 (stereo not given) [Rosiglitazone],-1.36
2,CCCCC1=NC2(CCCC2)C(=O)N1Cc1ccc(-c2ccccc2-c2nnn[nH]2)cc1 [Irbesartan],1.48
3,CN(CCOc1ccc(NS(C)(=O)=O)cc1)CCc1ccc(NS(C)(=O)=O)cc1 [Dofetilide],-0.169
4,C/C(O)=C(\C#N)C(=O)Nc1ccc(C(F)(F)F)cc1 [Teriflunomide],-8.94
5,CCOC(=O)N1CCC(=C2c3ccc(Cl)cc3CCc3cccnc32)CC1 [Loratidine],-19.4
6,Cc1cc(C2CCCCC2)n(O)c(=O)c1 [Ciclopirox],-1.84
7,CC(C)Nc1cccnc1N1CCN(C(=O)c2cc3cc(NS(C)(=O)=O)ccc3[nH]2)CC1 [Delavirdine mesylate],-4.01
8,CC(CCc1ccc(O)cc1)NCCc1ccc(O)c(O)c1 (stereo not given) [Dobutamine hydrochloride],-2.47
9,NC(=O)N1c2ccccc2C=Cc2ccccc21 [Carbamazepine],-4.18
10,O=C(O)c1cc(/N=N/c2ccc(S(=O)(=O)Nc3ccccn3)cc2)ccc1O [Sulfasalazine],12.5
11,C[C@@H](O[C@H]1OCCN(Cc2n[nH]c(=O)[nH]2)[C@H]1c1ccc(F)cc1)c1cc(C(F)(F)F)cc(C(F)(F)F)c1 [Aprepitant],-8.77
12,C=CC(=O)N1CCC[C@@H](n2nc(-c3ccc(Oc4ccccc4)cc3)c3c(N)ncnc32)C1 [Ibrutinib],-7.48
13,CCc1c2c(nc3ccc(OC(=O)N4CCC(N5CCCCC5)CC4)cc13)-c1cc3c(c(=O)n1C2)COC(=O)[C@]3(O)CC,-6.2
14,CCOC(=O)[C@H](CCc1ccccc1)N[C@@H](C)C(=O)N1[C@H](C(=O)O)C[C@@H]2CCC[C@@H]21 [Ramipril],1.29
15,NC(=O)c1ncn([C@@H]2O[C@H](CO)[C@@H](O)[C@H]2O)n1 [Ribavirin],1.15
16,CC(C)c1ccc2oc3nc(N)c(C(=O)O)cc3c(=O)c2c1 [Amlexanox],5.8
17,Nc1nc(F)nc2c1ncn2[C@@H]1O[C@H](CO)[C@@H](O)[C@@H]1O [Fludarabine],4.33
18,CCOC(=O)[C@H](CCc1ccccc1)N[C@H]1CCc2ccccc2N(CC(=O)O)C1=O [Benazepril hydrochloride],0.149
19,OCCN(CCO)c1nc(N2CCCCC2)c2nc(N(CCO)CCO)nc(N3CCCCC3)c2n1 [Dipyridamole],-3.7
20,NS(=O)(=O)c1cc(C(=O)O)c(NCc2ccco2)cc1Cl [Furosemide],5.77
